Nrf2 activator – Nrf2 pathway activation; AREc32 ARE-luciferase reporter (MCF7-derived line), luminescence, 24 h; Potency, µM (doses to about 46.1 µM), inactives show at the highest dose activation, hits mostly activators; hit rate 0.31% among 410,000; AID 624171; also: potency is read from the fitted curve at half-maximal effect; % of control where 0% means no effect; nearly all actives have a fitted effect of over 65% in size
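Reporter line AREc32 (ARE-Fluc), seeded overnight in OPTI-MEM with 5% FBS; compound pin-transferred, 24 hr at 37 deg C, 5% CO2; luminescent read-out.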
A549 tox – kills or reduces viability of A549 cells in Nrf2 counter-screen. AID 504648. hit rate 0.16% among 390,000. A549 ARE-Fluc cells, CellTiter-Fluor viability, 18-24 h. Potency, µM (top dose mostly 46 µM), for inactives: at the highest dose activity change, negative = cytotoxicity, most hits filed as inhibitors; also: potency is read from the fitted curve at half-maximal effect; % is scaled to controls: 0 for no effect and ±100 for the full control effect
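Cytotoxicity counterscreen: CellTiter-Fluor fluorescence was measured in A549 ARE_Fluc cells after 18-24 h of compound exposure in a concentration series. The subsequent BugLite luminescent read reports ARE-luciferase activity.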
Nrf2 block – inhibitors of Nrf2 signaling. Potency, µM (titrated, usually from 46 µM), without a hit: top-dose activity change, negative = inhibition, usual class: inhibitors. A549 ARE-Fluc reporter, luciferase luminescence, 18-24 h. hit rate 2.1% among 360,000; also: potency is read from the fitted curve at half-maximal effect; % is scaled to controls: 0 for no effect and ±100 for the full control effect; nearly all actives have a fitted effect of over 60% in size
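A549 ARE_Fluc cells (5000/well, 5% FBS OPTI-MEM) pre-incubated 2 h, then treated with compounds 18-24 h at 37C/5% CO2 in concentration-response. CellTiter-Fluor viability read first; BugLite luciferase luminescence after 15 min at room temperature gives Nrf2 activity.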
LDHA block – blocks human lactate dehydrogenase A; activity change, % (values are at about 110 or 230 µM); hit rate 0.15% among 480,000; purified LDHA, NADH/diaphorase-resazurin fluorescence; active compounds read low; P00338; in the data active = activity change below about -30%; inconclusive = mostly about -25% to -30%;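 also: plate controls were DMSO wells for no effect and wells without enzyme for full effect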
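Human LDH5 (2 nM) was incubated with 0.06 mM NADH and 0.2 mM pyruvate for 5 min at room temperature in Tris pH 7.4. Remaining NADH was coupled through diaphorase/resazurin, and resorufin fluorescence was read at 0 and 20 min.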
IDH1 R132H inh – blocks human mutant IDH1 R132H enzyme | O75874 | IDH1-R132H enzyme, NADPH consumption, diaphorase/resazurin fluorescence | Potency, µM (highest dose often 76.6 µM), inactives show at the top dose activity change, negative = inhibition, most hits filed as inhibitors | hit rate 0.093% among 390,000 | AID 602179; also: potency is read from the fitted curve at half-maximal effect; % is scaled to controls: 0 for no effect and ±100 for the full control effect; nearly all actives have a fitted effect of over 65% in size
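IDH1-R132H (0.5 ug/mL dispensed) in pH 7.5 Tris buffer was preincubated 30 min with compound, then given a substrate mix of 0.016 mM NADPH and 2 mM alpha-KG for 80 min at room temperature; remaining NADPH was read by diaphorase/resazurin fluorescence.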
12-LOX inh – ALOX12 (human) lipoxygenase inhibition; P18054; purified 12hLO, xylenol orange hydroperoxide absorbance; Potency, µM (top dose mostly 108 µM), without a hit: at the highest dose activity change, negative = inhibition, usual class: inhibitors; hit rate 1.1% among 580,000; AID 1671190; also: potency is read from the fitted curve at half-maximal effect; % is scaled to controls: 0 for no effect and ±100 for the full control effect
Target sequence (P18054 whole entry, looked up): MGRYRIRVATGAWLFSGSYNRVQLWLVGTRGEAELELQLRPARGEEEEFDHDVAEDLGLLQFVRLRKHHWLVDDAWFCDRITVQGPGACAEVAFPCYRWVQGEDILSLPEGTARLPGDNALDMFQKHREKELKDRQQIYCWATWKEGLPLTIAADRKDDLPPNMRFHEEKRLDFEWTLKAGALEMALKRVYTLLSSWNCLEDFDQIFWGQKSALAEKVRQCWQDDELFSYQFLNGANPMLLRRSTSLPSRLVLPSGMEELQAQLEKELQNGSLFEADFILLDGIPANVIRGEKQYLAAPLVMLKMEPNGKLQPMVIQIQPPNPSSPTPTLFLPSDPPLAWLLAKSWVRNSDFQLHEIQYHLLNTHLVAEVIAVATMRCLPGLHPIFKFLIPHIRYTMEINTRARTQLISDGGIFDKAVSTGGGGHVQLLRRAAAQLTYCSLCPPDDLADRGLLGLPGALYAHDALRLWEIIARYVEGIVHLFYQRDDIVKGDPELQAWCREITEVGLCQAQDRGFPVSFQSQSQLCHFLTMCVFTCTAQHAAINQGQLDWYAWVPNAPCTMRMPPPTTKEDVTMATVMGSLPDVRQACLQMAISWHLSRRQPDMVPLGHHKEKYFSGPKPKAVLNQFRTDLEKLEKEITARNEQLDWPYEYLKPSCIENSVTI
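Purified human 12hLO at 150 nM in 25 mM Hepes, 0.01% Triton X-100, pH 7.0, preincubated 15 min at room temperature with compound. Reaction started with 40 uM arachidonic acid, 30 min at room temperature. Hydroperoxide measured by Fe-xylenol orange, 573/405 nm absorbance ratio.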
The depositor's hits bear a star; i = inactive; ? = inconclusive; nt = not tested or not shown; [ ] = dose if it differs, or a comment. Most compounds without a hit are left out; they make up all but 2.7% or so of the library. Unless noted, calls follow the shape of the dose curve; as a rule, active = well fitted curve in the direction sought with a large enough effect; inconclusive = small, poorly fitted or top-dose-only effect, or another doubt; inactive = no such curve, though single readings can be large; an effect the other way counts as inactive or inconclusive.

SMILES | Nrf2 activator | A549 tox | Nrf2 block | LDHA block | IDH1 R132H inh | 12-LOX inh
O=C(C1=Cc2sc3c(c2CS1)CCCC3)N1CCC2(CC1)OCCO2 | nt | nt | nt | -11 | nt | 35µM*
O=C(Nc1cccc(Cl)c1)OCc1cnc(Cl)s1 | 5% | 2% | 15% | 1 | 3% | 25µM*
CN(C)c1ccc(/C=C/c2nccc3ccccc23)cc1 | nt | nt | nt | 4 | nt | nt
COC(=O)[C@@]12CCCCN1[C@H](c1ccc(-c3ccc(F)cc3)c(OC)c1)[C@H]1C(=O)N(C)C(=O)[C@H]12 | -1% | -4% | ? | 0 | -4% | -23%
CC1CCN(C(NC(=O)c2cccs2)C(=O)c2ccccc2)CC1 (centres undefined) | nt | nt | nt | 0 | nt | ?
Cc1c(NS(=O)(=O)c2ccc3c(c2)OCCO3)cccc1-c1nc2cccnc2s1 | 0% | -11% | 21µM* | -2 | -12% | 13%
Cc1ccc(N2C(=O)/C(=C/c3ccco3)SC2=S)cc1 | 20% | -2% | 4% | 7 | 4% | 18µM*
O=C(Nc1ccccc1)c1sc(NC2CCCCC2)nc1-c1ccc([N+](=O)[O-])cc1 | nt | nt | nt | 1 | nt | ?
CCOC(=O)C1C(=O)C=C(c2ccco2)CC1c1ccccc1 (centres undefined) | nt | nt | nt | 14 | nt | 11µM*
COc1ccc(S(=O)(=O)Nc2cc(C(=O)NC(C)C)ccc2N2CCOCC2)cc1 | 0% | -3% | -27% | -5 | 0% | 23%
CC(C)CCn1c(SCCCc2ccccc2)nc2c1c(=O)[nH]c(=O)n2C | nt | nt | nt | -2 | nt | ?
Cc1nn(-c2ccccc2)c(N2CCCC2)c1/C=N/NC(=O)c1cccc(S(=O)(=O)Nc2ccc(Cl)cc2)c1 | 0% | ? | 5.8µM* | -7 | -2% | -6%
CSc1nc(N)nc(SCCS(=O)(=O)c2ccc(Cl)cc2)c1C#N | 13µM* | -1%[1.84 µM] | ? | -5 | -6% | 0%
CCn1c(C)[n+](CCOCC[n+]2c(C)n(CC)c3cc(Cl)c(Cl)cc32)c2cc(Cl)c(Cl)cc21 | -1% | -1% | 5% | -43* | 0% | ?
Cc1cc(C)cc(OCC(=O)N/N=C/c2ccc([N+](=O)[O-])o2)c1 | 4% | ? | 21µM* | -3 | 12% | -9%
Oc1cc2c(cc1C(c1ccc(Cl)c(Cl)c1)N1CCCC1)OCO2 (centres undefined) | 5% | 2% | 19% | 27 | 28% | 4.5µM*
COC(=O)c1ccc(COC(=O)COc2ccccc2OC)o1 | nt | nt | nt | -1 | nt | -60%
O=C(O)c1cccc2c1C(=O)c1ccccc1-2 | 2% | 0% | 1% | 8 | 7% | 101%
Cc1cc(C)nc(SC2=CS(=O)(=O)c3ccccc32)n1 | ? | -15% | ? | -3 | 0% | 0%
Cn1c(-n2cccc2)c(-c2c(-c3cccc4ccccc34)[nH]c3c2c(=O)[nH]c(=O)n3C)c(=O)[nH]c1=O | nt | nt | nt | 10 | nt | 18µM*
CC(C)c1ccc(CNCCCSc2ncccn2)cc1 | 2% | 8% | 24% | 0 | 11% | 25µM*
CCc1ccc2oc(-c3cccc(NC(=O)c4ccc([N+](=O)[O-])o4)c3)nc2c1 | nt | nt | nt | 3 | nt | 10%
N#Cc1ccc(C[B][B][B][B][B][B][B][B][B][B]Cc2ccc(C#N)cc2)cc1 | nt | nt | nt | 1 | nt | ?
O=c1cc2c(nn1Cc1ccc(OC(F)(F)F)cc1)CCCCC2 | nt | nt | nt | nt | nt | 14%
Cc1ccc(C(=O)C2=C(O)C(=O)N(Cc3ccco3)C2c2cccc(Br)c2)o1 (centres undefined) | -1% | -3% | -2% | -5 | 1% | ?
SMILES | Nrf2 activator | A549 tox | Nrf2 block | LDHA block | IDH1 R132H inh | 12-LOX inh
Cc1ccc(SCC(=O)NC(C)(C#N)C2CC2)cc1C (centres undefined) | nt | nt | nt | 0 | nt | ?
CN1C(=O)C2(OCC(COc3ccc(Cl)cc3)O2)c2ccccc21 (centres undefined) | 1% | -10% | 18µM* | -1 | 0% | -14%
O=C(C1CCC1)N1CCc2cc(S(=O)(=O)Nc3ccc4c(c3)OCO4)ccc21 | 0% | -8% | 10µM* | 8 | -1% | -9%
CCCN1C=CC(=C2C(=O)c3ccccc3C2=O)C=C1 | -3% | -25% | 3.3µM* | -14 | 0% | 0%
O=C(OCn1ncc(Cl)c(Cl)c1=O)c1ccc(C(F)(F)F)cc1 | 10µM* | -16% | 3% | -16 | -6% | -1%
CC(=O)N1N=C(c2cccc(NS(=O)(=O)c3ccc(C)cc3)c2)CC1c1ccco1 (centres undefined) | 0% | ? | 23µM* | -3 | 3% | ?
O=c1[nH]c(=O)n(Cc2ccccc2Cl)c2c1CN(Cc1ccccc1)CN2 | nt | nt | nt | -23 | nt | 3%
C[n+]1ccccc1/C=C/c1ccccc1Cl | 22% | -11% | 26% | -2 | 3% | ?
O=C(O)CCCNC(=O)c1cc(-c2ccccc2)nc2ccccc12 | nt | nt | nt | -1 | nt | -2%
COc1ccc(S(=O)(=O)N(c2onc(C)c2Cl)S(=O)(=O)c2ccc(OC)c(OC)c2)cc1OC | 0% | -14% | -3% | 3 | 6% | 18µM*
CN(C)/N=C/C=C1\CCC/C(=C/c2cccs2)C1=O | 10µM* | 0% | ? | 2 | 20% | 14%
O=C(Nc1ncn[nH]1)C1CC(=O)N(c2ccccc2)C1 (centres undefined) | nt | nt | nt | -1 | nt | 7%
O=C(O)CC(C(=O)O)N1C(=O)/C(=C/c2ccc(-c3nc4ccccc4s3)o2)SC1=S (centres undefined) | 0% | ? | 2% | -14 | 0% | 16µM*
O=C(c1cccc(C(F)(F)F)c1)N1CCOC12CCN(c1ncc(C(F)(F)F)cc1Cl)CC2 | 0% | -14% | 26µM* | -7 | 0% | 21%
COc1ccccc1N1CCN(CCCN2C(=O)C3CCCCN3C2=O)CC1 (centres undefined) | -1% | -3% | 7% | -1 | 4% | 0%
CCN(C(=O)C1CCN(c2nc(-c3ccc(OC)cc3)no2)CC1)c1ccc(OC)cc1 | 1% | -9% | 13µM* | -2 | 7% | 7%
CCN(C(=O)C=Cc1ccco1)c1ccccc1 | 14µM* | 4% | 3% | -13 | 5% | ?
Cc1ccc(-c2nnc(N3CCN(c4ccccn4)CC3)c3ccccc23)cc1 | 0% | ? | 23µM* | -5 | -7% | 0%
N#CCc1ccc(NC(=O)CNc2ccc(F)cc2Cl)cc1 | nt | nt | nt | 2 | nt | -19%
CCn1c(C(=O)N2CCC(C(=O)N3CCN(c4cccc(C)c4C)CC3)CC2)cc2sccc21 | -2% | -20% | 21µM* | -3 | -10% | -1%
Cc1ccc(C(=O)N/C(=C\c2ccc(-c3ccc(Br)cc3)o2)C(=O)NC(C)(C)C)cc1 | nt | nt | nt | 9 | nt | ?
CN(Cc1ccccc1)C(=O)CSc1nnc(-c2cccc(Cl)c2)o1 | 4% | 0% | -17% | 2 | nt | -7%
Cc1cccc(OCC(=O)Nc2c(C(=O)N3CCN(c4ccccc4F)CC3)oc3ccccc23)c1 | -1% | ? | 18µM* | -3 | -10% | -21%
Cc1ccc(C)c(Nc2nn3c(=O)c4ccc(C(=O)NCc5cccs5)cc4nc3s2)c1 | 1% | ? | nt | -6 | -2% | ?
